# Source: PubChem BioAssay
# Only some compounds are listed: those with a hit (about 1.2% of all), similar ones and a draw of the others.
# PrPC TRFRET: inhibitors of human cell surface prion protein PrPC, primary screen, cell-based, TR-FRET | Major prion protein (Homo sapiens), P04156 | TR-FRET read-out | 0.43% of 370,000 active | inhibition, % at 13.8 µM; in the data active means inhibition above about 24%; further: 0% = median of the test wells and 100% = reference compound wells
# PriA SSB inh: inhibitors of Klebsiella pneumoniae PriA binding to SSB C-terminal tail, primary screen, biochemical, AlphaScreen; AlphaScreen SSBct-PriA binding, biotinylated peptide; inhibition, % at 33 µM; 0.6% of 430,000 active; in the data active means inhibition mostly above about 37%, no sharp cut-off; inactive means mostly below about 20%;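 further: plate controls were negative control peptide for no effect and reference peptide for full effect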
# PrP UTR inh: inhibition of PrP 5' UTR reporter expression; inhibition, % (concentration not given with the values); 0.35% of 340,000 active; cell-based PrP 5' UTR mRNA reporter, plate reader; in the data active means inhibition above about 52%; further: 0 = median of the neutral control wells
# 3CLpro inhibitor: SARS-CoV 3CLpro protease inhibitors, primary screen, biochemical, quenched FRET | Replicase polyprotein 1ab (Severe acute respiratory syndrome coronavirus), P0C6X7 | recombinant SARS-CoV 3CLpro, quenched FRET peptide cleavage | inhibition, % at 6 µM | 0.14% of 290,000 active | AID 1706, 2009; in the data active means inhibition above about 12%
# BJeLR viability: MLPCN primary cell-based screen for lethality selective to Ras in HRASV12 cells; BJeLR (HRASV12) viability, CellTiter-Glo ATP luminescence, 48 h; AID 1554, 2009; 0.17% of 300,000 active; inhibition, % (no concentration beside the values); in the data active means inhibition above about 50%
# Starred values were filed as active, the others as inactive; / = no result given; ! = not active in a repeat.
SMILES,PrPC TRFRET,PriA SSB inh,PrP UTR inh,3CLpro inhibitor,BJeLR viability
CC1=CC2C(C(O)CC3(C)C2CC(C)C32OCOC23COCO3)C2(C)CC(=CO)C(=O)C=C12 (stereo not given),/,3,/,/,/
Cc1cc(-c2nnc(NC(=O)c3cc4ccccc4oc3=O)o2)n(C)n1,/,-6,/,/,/
Cc1ccc(NC(=O)c2ccccc2)c([N+](=O)[O-])c1,/,57*,/,/,/
CC(C)(C)c1ccc(NC(=O)c2ccccc2)c([N+](=O)[O-])c1,1,59*,-16,3,1
O=C(c1ccccc1)c1cc([N+](=O)[O-])ccc1N1CCOCC1,-16,0,-2,-1,50
C=C1C(=O)OC2CC3(C)OC3CC/C(C)=C/C(OC(C)=O)C12 (stereo not given),/,-1,/,/,/
COc1ccc(CCNc2oc(Cc3cccc4ccccc34)nc2C#N)cc1OC,11,43*,-2,3,1
Cc1cc(F)ccc1-c1cc(C(=O)Nc2ccc(F)cc2)[nH]n1,8,/,/,/,/
N#Cc1nc(COc2ccccc2)oc1N1CCCCCC1,4,109*!,-11,1,2
CN(C(=O)CSc1nc(-c2ccccc2)cn1N)C(c1ccccc1)c1ccccc1,-6,50*,1,0,-4
O=C(c1ccccc1C(F)(F)F)N1CCN(c2ccc(-c3ccccn3)nn2)CC1,/,150*,/,/,/
O=C(CCN1C(=O)/C(=C\c2cccs2)SC1=S)Nc1ccc(C(=O)O)cc1,-9,-6,-11,-1,9
Cn1cc([C@@H](O)CNC(=O)N2CCNC2=O)c2ccccc21,/,-18,/,/,/
C=C1C(=O)OC2CC3(C)OC3CCC(C)=CC(OC(C)=O)C12 (stereo not given),5,/,-18,/,/
Cc1cc(C)cc(-n2ccnc2SCC(=O)Nc2ccc3c(c2)OCCO3)c1,9,45*!,-8,1,0
CCc1cc(=O)[nH]c(-n2ncc(C(=O)O)c2C)n1,/,-7,/,/,/
Nc1ccc(N(CCO)CCO)cc1,-7,11,-34,4,3
CN(C)CCCN(C(=O)c1cc2c(ccc3ccccc32)oc1=O)c1nc2cc3c(cc2s1)OCCO3,/,66*,/,/,/
Cc1ccc(C(=O)N/C(=C\c2ccco2)C(=O)NCCCn2ccnc2)cc1,-14,103*,-4,-3,4
Oc1ccc(N2CCN(Cc3ccc(OCCCN4CCCCC4)cc3)CC2)cc1,-10,55*,-10,3,-3
O=C(NCCCS(=O)(=O)N1CCN(c2ccccn2)CC1)c1ccc(S(=O)(=O)N2CCOCC2)cc1,/,2,/,/,/
Cn1cnc2c1c(=O)n(Cc1cccc(Br)c1)c(=O)n2C,0,-4,-14,-2,-3
C=CCN1C(=O)C(O)(CC(=O)c2ccccc2)c2ccccc21 (stereo not given),1,1,-15,1,-15
CCCCCCCCCC[n+]1cccc2c3ccccc3ccc21,24,-4,-17,-2,60*
Cc1ccc(N2CCCS2(=O)=O)cc1NC(=O)C(=O)NCc1ccc(F)cc1,/,-3,/,/,/
SMILES,PrPC TRFRET,PriA SSB inh,PrP UTR inh,3CLpro inhibitor,BJeLR viability
COc1ccc(OC)c(C(C)=NNc2ccc(C(=O)O)cc2)c1,/,12,/,/,/
Cc1ccc(-n2nc(C)c(Sc3ccccc3[N+](=O)[O-])c2N)cc1,-27,39*,1,1,-7
CCCOc1ccc(Br)cc1C=NO,/,-13,/,/,/
CCCc1nc2c(=O)n(C)c(=O)nc-2n(C)n1,17,-9,-3,-2,/
CCN(c1ccc(NC(=O)COC(=O)c2cc3ccccc3oc2=O)cc1)C(C)C,-1,54*,-34,-2,-7
O=C(CSc1cccc2cccnc12)Nc1ccc(C(=O)O)cc1,/,133*,/,/,/
Cc1cc2ccccc2n1CCNC(=O)C(C)C,5,10,31,2,4
CCOC(=O)CSc1ccc2nnc(-c3ccccn3)n2n1,/,90*,/,/,/
Cc1ccc2c(c1)C1CN(C)CCC1N2Sc1ccccc1[N+](=O)[O-] (stereo not given),-4,55*,-19,-8,1
COc1ccc(CNc2cc([N+](=O)[O-])ccc2OC)cc1,3,-58,-19,4,8
CCc1ccc(/C=C(/C#N)C(N)=S)cc1,2,38*!,-20,-1,2
Cc1ccc(-c2csc3nc(SCC(=O)c4ccc(F)cc4)n(-c4ccccc4)c(=O)c23)o1,/,-8,/,/,/
O=C(Nc1cccc(-c2nn[nH]n2)c1)c1ccc(Br)s1,2,116*,8,2,-3
CCCCOc1ccc(C(=O)NCc2ccc3c(c2)cc(C)n3C)cc1,/,-12,/,/,/
O=C1CCc2cc(NS(=O)(=O)C3CCCCC3)ccc2N1,/,-16,/,/,/
O=C(CCS(=O)(=O)c1ccccc1)Nc1nc(-c2ccccn2)cs1,-11,34,-9,-4,-16
COc1cc(CNc2ccc(CNc3ncn[nH]3)cc2)ccc1OCC(=O)NC(C)(C)C,-5,6,-15,-3,7
COc1cc(OC)c2c(-c3ccccc3)cc(=O)oc2c1C(CC(=O)N1CCOCC1)c1ccc(N(C)C)cc1 (stereo not given),-1,42*,6,/,-12
COc1ccc(OC)c(NS(=O)(=O)c2ccc(SC)cc2)c1,6,-3,-24,3,27
COc1ccccc1CNC(=O)CCCc1cn(C)c2ccccc12,-10,8,3,6,-3
CCOc1ccc(Nc2nc(N)nc(CCl)n2)cc1,3,-2,-42,-1,99*
O=S(=O)(O)c1ccc(O)c2ncccc12,/,99*,/,/,/
COC(=O)c1cccc2nc3c(C(C)O)cccc3nc12 (stereo not given),-56,42*,-17,/,-3
O=C(CSc1ccc(-c2ccccn2)nn1)Nc1ccccc1C(F)(F)F,/,69*,/,/,/
Cc1ccc2cc(C3C(C#N)=C(N)Oc4c3ccc3cccnc43)c(=O)[nH]c2c1 (stereo not given),/,79*,-4,5,3
S=C(NCc1ccco1)Nc1ccc(Br)cn1,8,-1,-13,1,-9
O=C(NCCN1CCC(c2cccs2)CC1)C1(c2cccs2)CCCC1,/,-25,/,/,/
CN1CCN(Cc2c(NC(=O)c3ccc(F)cc3)sc3c2CCCC3)CC1,/,5,/,/,/
